The record followed here is PubChem BioAssay.

Activity calls are given as the source filed them.

One assay addresses Albumin (Bos taurus) (UniProt P02769). As to the kind of experiment: bovine serum albumin binders on microarray, profiling panel, artefact control for SMM control protein annotation, biochemical, small-molecule microarray, Alexa647 label, 635/667 nm fluorescence (AID 1118).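 Also: score merges 667 nm emission intensity and signal-to-noise per printed compound spot.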 The conditions noted are these: BSA-A647 binding, fluorescence 635 nm, higher = more signal.
Assay [1] can be described thus: small-molecule microarray binders of probe aXIP, primary screen, biochemical, NeuroSMM set, 635/667 nm fluorescence (AID 1119).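 Also: probe is the protein aXip251-270 applied at 1 µg/mL to compound-printed slides; binding of probe to printed compounds measured as 667 nm fluorescence plus signal to noise.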 The conditions noted are these: higher = more signal, called active from +8 up or from −8 down.
A short description of assay [2]: small-molecule binders of probe aNOTCH3, primary screen, biochemical, small-molecule microarray, 635/667 nm fluorescence (AID 1120).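 Also: probe is a biotin-tagged antibody raised against NOTCH3 rather than NOTCH3 protein; score merges spot fluorescence near 667 nm with spot signal to noise.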 The conditions noted are these: higher = more signal.
Assay [3] can be described thus: small-molecule binders of probe aNOTCH2, primary screen, biochemical, small-molecule microarray, 635/667 nm fluorescence (AID 1121).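 Also: score merges feature fluorescence read at 667 nm with its signal to noise.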 The conditions noted are these: higher = more signal.
Assay [4] deals with Carbonic anhydrase 2 (Homo sapiens) (UniProt P00918). As to the kind of experiment: CAII small-molecule binders, profiling panel, biochemical, small-molecule microarray, Alexa647-labelled CAII (AID 1122). The conditions noted are these: CAII-A647 binding fluorescence, higher = more signal.
Assay [5] is described as follows: COS7 lysate on small-molecule microarray, probe aHis, 635 nm (AID 1123).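 Also: z-score combines 667nm fluorescence intensity with signal-to-noise per printed compound spot.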 The conditions noted are these: COS7 cell lysate, fluorescence, higher = more signal.
Assay [6] can be described thus: compound binding in COS7 lysate, probe aLAP1, primary screen, cell lysate, small-molecule microarray (AID 1124).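 Also: lysate comes from COS7 cells expressing LAP1 and is applied at 0.3 µg/mL; score merges spot fluorescence near 667 nm with signal-to-noise over triplicate slides.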 The conditions noted are these: probe aLAP1, fluorescence, higher = more signal.
Another assay has as its system Sam68 (KHDRBS1). Briefly: Sam68 small-molecule binders, primary screen, biochemical, small-molecule microarray, 635 nm fluorescence (AID 1125).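 Also: score merges 667 nm channel intensity with signal to noise over triplicate slides.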 The conditions noted are these: small-molecule microarray binding, higher = more signal.
For assay [7], the system named is Chordin-like protein 2 (CHRDL2). As to the kind of experiment: CHRDL2 small-molecule binders, primary screen, biochemical, small-molecule microarray, 635 nm fluorescence (AID 1126).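 Also: printed compound slides probed with Chrdl2 protein at 4 µg/mL for 1 h at 4 C; score merges 667 nm emission intensity with signal to noise over three replicate slides.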 The conditions noted are these: small-molecule microarray binding, fluorescence 635 nm; higher = more signal.
In assay [8] the target is Concanavalin-A (Canavalia ensiformis) (UniProt P02866). Briefly: ConA small-molecule binders, primary screen, artefact control for SMM control protein annotation, biochemical, small-molecule microarray, Alexa647 label, 635 nm (AID 1127).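 Also: z combines 667 nm emission intensity with signal-to-noise across three replicate slides.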 The conditions noted are these: ConA-A647 binding fluorescence, higher = more signal.
Sequence of Concanavalin-A (Canavalia ensiformis) (P02866 whole entry, looked up): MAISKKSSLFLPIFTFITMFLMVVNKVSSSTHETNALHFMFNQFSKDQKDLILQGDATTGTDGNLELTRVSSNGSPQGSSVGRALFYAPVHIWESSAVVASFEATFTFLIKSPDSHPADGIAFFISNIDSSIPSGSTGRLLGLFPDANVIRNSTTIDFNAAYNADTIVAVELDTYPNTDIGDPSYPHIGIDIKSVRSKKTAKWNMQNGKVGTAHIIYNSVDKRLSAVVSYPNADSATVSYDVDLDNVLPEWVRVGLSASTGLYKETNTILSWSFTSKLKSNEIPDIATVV

Sequence of Albumin (Bos taurus) (P02769 whole entry, looked up): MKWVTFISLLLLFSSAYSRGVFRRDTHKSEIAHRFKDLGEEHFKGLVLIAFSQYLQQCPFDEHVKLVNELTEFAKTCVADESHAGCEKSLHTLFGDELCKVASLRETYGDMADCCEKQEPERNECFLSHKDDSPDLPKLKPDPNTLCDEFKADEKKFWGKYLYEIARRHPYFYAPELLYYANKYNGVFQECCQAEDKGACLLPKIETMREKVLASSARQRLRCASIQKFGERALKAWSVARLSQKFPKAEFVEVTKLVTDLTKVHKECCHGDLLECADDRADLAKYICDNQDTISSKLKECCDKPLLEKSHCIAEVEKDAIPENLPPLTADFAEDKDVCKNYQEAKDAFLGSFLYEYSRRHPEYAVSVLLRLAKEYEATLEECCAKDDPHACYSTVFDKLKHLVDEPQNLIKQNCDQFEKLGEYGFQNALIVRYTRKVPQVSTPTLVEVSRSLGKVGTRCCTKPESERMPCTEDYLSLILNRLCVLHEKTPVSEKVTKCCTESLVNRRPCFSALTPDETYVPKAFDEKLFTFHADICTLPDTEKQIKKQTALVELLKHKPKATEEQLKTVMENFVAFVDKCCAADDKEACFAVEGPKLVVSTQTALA

`CC(C)N1C(=O)[C@@]2(c3ccc([N+](=O)[O-])cc3)CC(=O)N(C3CCCCC3)[C@@H]2c2ccc(CO)cc21`: the composite z-score is -0.545 in the assay with Albumin (Bos taurus); -0.215 in assay [2]; -0.12 in [3]; 0.222 in assay [4]; -0.0857 in [5]; 0.398 in assay [6]. For the same compound, the composite z-score turned out to be 0.123 in the assay on Sam68 (KHDRBS1), 0.208 in [7] and 0.684 in [8]. The composite Z-score in assay [1] was 0.633 (inactive).
For the compound `CN1C2C=C(CCCO)C(C3C(=O)N(C(N)=O)C(=O)C32)C1c1cccs1` (stereo not given), the composite z-score was -0.435 with Albumin (Bos taurus); -0.179 in [2]; 0.61 in assay [3]; 0.409 in assay [4]; 0.924 in assay [5]; -0.212 in assay [6]. In addition, the composite z-score was 0.226 with Sam68 (KHDRBS1), 1.51 in [7] and -0.0398 in assay [8]. Moreover, the composite Z-score in assay [1] was -0.394 (inactive).
As to `[N-]=[N+]=NCc1ccccc1C[C@@]1(C(=O)N2CCCCC2)N=C(c2ccc(OCCCO)cc2)O[C@@H]1c1ccccc1N=[N+]=[N-]`, the composite z-score in the assay with Albumin (Bos taurus) is 0.79; in [2], 0.0522; in assay [3] it was -0.13; in assay [4] it was 0.378; in assay [5], 2.1; in [6] it was -0.0562. For the same compound, the figures for the composite z-score (with Sam68 (KHDRBS1); in assay [7]; in assay [8]) were 1.09, -0.186 and 1.08, respectively. In addition, the composite Z-score in assay [1] was 0.131 (inactive).
Consider `O=C(O)[C@H](Cc1ccccc1)n1cc(-c2ccccn2)nn1`, for which the composite z-score is 0.672 with Albumin (Bos taurus); -0.0311 in assay [2]; -0.1 in assay [3]; 0.285 in assay [4]; 0.383 in [5]; 0.132 in assay [6]. Moreover, the composite z-score is 0.614 with Sam68 (KHDRBS1), 0.129 in assay [7] and 0.862 in [8]. For the same compound, the composite Z-score in assay [1] is -0.341 (inactive).
As to `COCCCNC(=O)[C@@]1(Sc2ccc(C)cc2)CC(=O)N(C2Cc3ccccc3C2)[C@@H]1c1ccc(CO)cc1I`, the composite z-score was -1.09 with Albumin (Bos taurus); -0.146 in assay [2]; -0.102 in [3]; 0.871 in [4]; -0.152 in assay [5]; 0.297 in assay [6]. Besides, the composite z-score with Sam68 (KHDRBS1) is -0.52; in [7], -0.555; in [8], -1.61. Further, the composite Z-score in assay [1] was -0.298 (inactive).
As to `Cc1ccc(S[C@]2(C(=O)NCc3ccccc3)CC(=O)N(C(C)C)[C@@H]2c2ccc(CO)cc2I)cc1`, the composite z-score with Albumin (Bos taurus) was 0.838; in assay [2] it was -0.221; in [3], -0.0268; in assay [4] it was 0.304; in assay [5] it was 2.56; in assay [6], 0.704. The values for the composite z-score (in the assay with Sam68 (KHDRBS1); in assay [7]; in assay [8]) were -0.29, -1.59 and -1.29, respectively. For the same compound, the composite Z-score in assay [1] is 0.46 (inactive).
As for `COC(=O)[C@H](Cc1ccccc1)N1CC(/C=C/C2CC2)=C[C@@H]1[C@@H](O)Cc1ccccc1`, the composite z-score in the assay with Albumin (Bos taurus) was 0.506; in assay [2], 0.126; in assay [3], -0.166; in [4] it was 0.171; in assay [5] it was 0.992; in [6], 1.66. Moreover, the results for the composite z-score (with Sam68 (KHDRBS1); in assay [7]; in [8]) were 1.34, 0.779 and 1, respectively. Moreover, the composite Z-score in [1] is -0.325 (inactive).
For `CCOC(=O)C[C@H]1[C@H](OC(=O)c2ccc(-c3ccccc3)cc2)[C@@H](NC(=O)c2ccc3ccccc3c2)c2cc(OCCCO)ccc2N1C(=O)c1ccc2ccccc2n1`, the composite z-score was 0.587 in the assay with Albumin (Bos taurus); 0.178 in assay [2]; 0.0278 in [3]; 0.137 in [4]; 1.06 in assay [5]; -0.0403 in assay [6]. The composite z-score in the assay with Sam68 (KHDRBS1) was 1.04; in [7] it was -0.0835; in assay [8], 0.954. For the same compound, the composite Z-score in assay [1] was 0.152 (inactive).
For the compound `COc1ccc([Si](C)(C)[C@@H]2[C@@H](CCO)O[C@]3(C(=O)N(Cc4cccc(N5C(=O)c6ccccc6Oc6ccccc65)c4)c4ccccc43)[C@H]2C)cc1`, the composite z-score is 0.326 with Albumin (Bos taurus); -0.157 in assay [2]; -0.0712 in [3]; 0.411 in assay [4]; 1.07 in assay [5]; 0.594 in assay [6]. In addition, the composite z-score with Sam68 (KHDRBS1) was 0.554; in assay [7], -0.245; in [8], 0.276. Besides, the composite Z-score in [1] was -0.0368 (inactive).
For `COc1ccc([Si](C)(C)[C@@H]2[C@@H](CCO)O[C@]3(C(=O)N(Cc4cccc(N5C(=O)c6cccc7cccc5c67)c4)c4ccccc43)[C@H]2C)cc1`, the composite z-score is 0.219 in the assay with Albumin (Bos taurus); -0.0947 in assay [2]; -0.101 in assay [3]; 0.428 in [4]; 1.17 in [5]; -0.179 in assay [6]. The composite z-score with Sam68 (KHDRBS1) is 0.262; in assay [7] it was -0.512; in [8] it was 0.48. In addition, the composite Z-score in assay [1] was -0.139 (inactive).
On to `C=CCN1C(=O)[C@]2(CC=C)N=C(c3ccc(OCCCO)cc3)O[C@@H]2c2ccccc21`, for which the composite z-score is 0.93 with Albumin (Bos taurus); 0.193 in [2]; -0.0648 in assay [3]; 0.675 in [4]; 1.35 in [5]; 0.053 in [6]. Moreover, the composite z-score was 1.33 in the assay on Sam68 (KHDRBS1), 0.689 in [7] and 1.14 in [8]. Besides, the composite Z-score in assay [1] is 1.66 (inactive).
Turning to `CCOc1cc(C(O)C2C=CC3C(=O)N(C)C(=O)C3N2N2CCCCC2)ccc1O` (stereo not given), the composite z-score with Albumin (Bos taurus) was 0.534; in [2] it was 0.135; in assay [3] it was -0.0106; in assay [4], 0.709; in assay [5], 0.733; in [6], 0.14. Further, the composite z-score came to 0.0667 in the assay on Sam68 (KHDRBS1), 0.278 in assay [7] and 0.852 in [8]. In addition, the composite Z-score in assay [1] is 0.293 (inactive).
For `O=C1c2ccccc2[C@](Cc2ccccc2I)(C(=O)NCCN2CCOCC2)[C@H](c2ccc(CO)cc2)N1Cc1ccccc1`, the composite z-score with Albumin (Bos taurus) is 0.673; in assay [2], 0.533; in assay [3] it was -0.0468; in assay [4], 0.377; in [5], 1.28; in [6], 0.369. The values for the composite z-score (in the assay with Sam68 (KHDRBS1); in assay [7]; in assay [8]) were 1.3, 0.286 and 1.12, respectively. For the same compound, the composite Z-score in assay [1] was -0.52 (inactive).
`CC(C)c1ccc(NN2C(C(O)c3ccco3)C=CC3C(=O)N(c4ccccc4)C(=O)C32)cc1` (stereo not given): the composite z-score with Albumin (Bos taurus) is 0.488; in [2], 0.133; in assay [3], 0.124; in [4] it was 0.762; in assay [5], 2.18; in assay [6] it was 0.219. In addition, the values for the composite z-score (in the assay with Sam68 (KHDRBS1); in [7]; in assay [8]) were 1.14, -0.394 and 1.17, respectively. For the same compound, the composite Z-score in assay [1] is 0.204 (inactive).
As for `C[N+](C)(C)CCCC[C@@H]1NC(=O)[C@@H]2C[C@H](C(=O)O)[C@H](c3ccc(O)cc3)N2C1=O`, the composite z-score in the assay with Albumin (Bos taurus) was 0.594; in [2], -0.223; in assay [3], -0.0798; in assay [4] it was 0.381; in assay [5], -0.555; in assay [6], -0.534. The values for the composite z-score (with Sam68 (KHDRBS1); in assay [7]; in assay [8]) were -2.19, -0.827 and 0.0317, respectively. In addition, the composite Z-score in [1] is -0.238 (inactive).
Regarding `COC(=O)[C@@]1(Cc2ccc(OC)cc2)[C@H]2c3cc(C(=O)N(C)C)n(Cc4ccccc4)c3C[C@H]2CN1C(=O)c1ccccc1`, the composite z-score is 0.864 with Albumin (Bos taurus); 0.0372 in [2]; -0.0505 in [3]; 0.366 in assay [4]; 1.86 in [5]; 0.421 in assay [6]. The composite z-score is 0.92 in the assay on Sam68 (KHDRBS1), -0.393 in [7] and 0.435 in assay [8]. Moreover, the composite Z-score in assay [1] was -0.96 (inactive).
